Test results as given in ChEMBL document CHEMBL1961873, “Compounds: GSK PKIS; Assays: Nanosyn kinase panel” (2012).

target: Serine/threonine-protein kinase PAK 3 (Homo sapiens) (UniProt O75914); details: at 1 µM;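 also: reported percentage is a mean inhibition value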
Sequence (O75914 whole entry, looked up): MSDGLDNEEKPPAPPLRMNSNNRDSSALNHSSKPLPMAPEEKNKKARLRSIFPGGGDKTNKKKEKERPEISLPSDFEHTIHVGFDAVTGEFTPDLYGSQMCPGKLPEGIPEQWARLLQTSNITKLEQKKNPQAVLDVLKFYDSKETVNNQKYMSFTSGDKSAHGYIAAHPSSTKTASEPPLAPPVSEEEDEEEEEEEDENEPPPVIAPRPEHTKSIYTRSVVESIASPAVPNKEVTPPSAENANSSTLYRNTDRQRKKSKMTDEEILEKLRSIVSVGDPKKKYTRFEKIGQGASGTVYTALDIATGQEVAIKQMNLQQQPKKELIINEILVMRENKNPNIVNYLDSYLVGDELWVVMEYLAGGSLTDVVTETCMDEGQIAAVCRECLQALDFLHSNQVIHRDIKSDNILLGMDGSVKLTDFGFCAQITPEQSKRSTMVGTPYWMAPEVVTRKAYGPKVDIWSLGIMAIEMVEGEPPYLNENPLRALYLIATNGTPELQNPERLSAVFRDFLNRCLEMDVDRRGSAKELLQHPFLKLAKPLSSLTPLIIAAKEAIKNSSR

SMILES | inhibition [%]
c1ccc(Nc2ncc(-c3ccccc3)o2)cc1 | 4.34
CN(C)C(=O)O[C@H]1CN[C@H](C#Cc2cc3ncnc(Nc4ccc(OCc5cccc(F)c5)c(Cl)c4)c3s2)C1 | 4.3
NS(=O)(=O)c1ccc(N/N=C2\C(=O)Nc3ccc(Cl)cc32)cc1 | 5.15
O=C1Nc2ccccc2/C1=C/Nc1ccc2[nH]c(=O)[nH]c2c1 | 5.03
CN1CCN(C(=O)c2ccc(NC(=O)Nc3ccc(N(C)c4ccnc(Nc5ccc(CS(C)(=O)=O)cc5)n4)cc3)cc2)CC1 | 5.09
COc1ccc(-c2nn3ncccc3c2-c2ccnc(Nc3cccc(C(F)(F)F)c3)n2)cc1 | 3.1
O=S(=O)(CCOCc1ccc(-c2ccc3ncnc(Nc4ccc(OCc5cccc(F)c5)c(Cl)c4)c3c2)o1)c1ccccc1 | 2.12
COc1cccc(-n2ncc3c(N/N=C/c4ccc(S(C)(=O)=O)cc4)ncnc32)c1 | 1.53
Cc1cc(O)cc(C)c1/C=C/c1cncc(C(=O)N(C)C)c1 | 2.83
Cc1ccc2c(-c3ccnc(Nc4cccc(C(F)(F)F)c4)n3)c(-c3ccccc3)nn2n1 | 5.68
CS(=O)(=O)CCNCc1nc(-c2ccc3ncnc(Nc4ccc(OCc5cccc(C(F)(F)F)c5)cc4)c3c2)cs1 | 5.04
Cc1ccc(Nc2ccnc(Nc3cccc(C(N)=O)c3)n2)cc1O | 3.98
CCS(=O)(=O)c1ccc(OC)c(Nc2ncc(-c3cccc(OC)c3)o2)c1 | 2.36
COc1cc2ncnc(Nc3ccc(C)c(O)c3)c2cc1OC | 5.36
COc1cc2ncnc(Nc3ccc4c(cnn4Cc4ccccc4)c3)c2cc1OC | 3.19
NS(=O)(=O)c1cccc(-c2cc3ccncc3cc2OCc2ccccc2)c1 | 7.31
Oc1cccc(-c2nc(-c3ccccc3)[nH]c2-c2ccncc2)c1 | 3.48

SMILES | inhibition [%]
NC(=O)c1sc(-n2cnc3ccccc32)cc1OCc1ccccc1Br | 5.89
Cc1nc(-c2ccccc2)n2nc(NCCCN3CCOCC3)ncc12 | 4.33
Cc1ccc(NC(=O)CC2CC2)cc1-c1ccc(C(=O)NCC2CC2)cc1 | 4.25
NC(=O)c1cccc(Nc2nccc(Nc3cccc(F)c3)n2)c1 | 2.37
Nc1nccc(C#Cc2cncnc2Nc2ccc(OCc3cccc(F)c3)c(Cl)c2)n1 | 3.37
NS(=O)(=O)c1ccc(-c2cc3ccncc3cc2OCc2ccccc2)cc1 | 4.21
CCS(=O)(=O)c1ccc(OC)c(Nc2nccc(N(C)c3ccc4c(C)n[nH]c4c3)n2)c1 | 5.09
COc1cccc(-n2nc(C)c3c(N/N=C(\C)c4ccncc4)ncnc32)c1 | 2.49
COC(=O)c1ccc2c(c1)C(=Cc1cc(Br)c(O)c(Br)c1)C(=O)N2 | 5.43
COc1cccc(-n2ncc3c(N/N=C/c4ccc(C)cc4)ncnc32)c1 | 6.42
NS(=O)(=O)c1ccc(Nc2cc(-c3cccc(O)c3)n[nH]2)cc1 | 6.8
Cc1cc(-c2ccccn2)cc(C)c1/C=C/c1cncc(-c2nn[nH]n2)c1 | 5.22
CCn1c(-c2nonc2N)nc2c(C#CC(C)(C)O)nc(OCCNC)cc21 | 5.05
O=C(Nc1ccc(Oc2ccc3[nH]c(NC(=O)c4ccco4)nc3c2)cc1)Nc1cc(C(F)(F)F)ccc1F | 0.34
Cc1ccc2c(-c3ccnc(Nc4ccc5c(c4)OCCO5)n3)c(-c3ccc(C(F)(F)F)cc3)nn2n1 | 0.74
[O-][S+]1CCN(Cc2ccc(-c3ccc4ncnc(Nc5ccc(OCc6ccccc6)c(Cl)c5)c4c3)o2)CC1 | 2.19

target: Serine/threonine-protein kinase PAK 5 (Homo sapiens) (UniProt Q9P286); details: at 0.1 µM;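 also: values are mean percent inhibition of PAK5 from a kinase inhibitor set screen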
Sequence (Q9P286 whole entry, looked up): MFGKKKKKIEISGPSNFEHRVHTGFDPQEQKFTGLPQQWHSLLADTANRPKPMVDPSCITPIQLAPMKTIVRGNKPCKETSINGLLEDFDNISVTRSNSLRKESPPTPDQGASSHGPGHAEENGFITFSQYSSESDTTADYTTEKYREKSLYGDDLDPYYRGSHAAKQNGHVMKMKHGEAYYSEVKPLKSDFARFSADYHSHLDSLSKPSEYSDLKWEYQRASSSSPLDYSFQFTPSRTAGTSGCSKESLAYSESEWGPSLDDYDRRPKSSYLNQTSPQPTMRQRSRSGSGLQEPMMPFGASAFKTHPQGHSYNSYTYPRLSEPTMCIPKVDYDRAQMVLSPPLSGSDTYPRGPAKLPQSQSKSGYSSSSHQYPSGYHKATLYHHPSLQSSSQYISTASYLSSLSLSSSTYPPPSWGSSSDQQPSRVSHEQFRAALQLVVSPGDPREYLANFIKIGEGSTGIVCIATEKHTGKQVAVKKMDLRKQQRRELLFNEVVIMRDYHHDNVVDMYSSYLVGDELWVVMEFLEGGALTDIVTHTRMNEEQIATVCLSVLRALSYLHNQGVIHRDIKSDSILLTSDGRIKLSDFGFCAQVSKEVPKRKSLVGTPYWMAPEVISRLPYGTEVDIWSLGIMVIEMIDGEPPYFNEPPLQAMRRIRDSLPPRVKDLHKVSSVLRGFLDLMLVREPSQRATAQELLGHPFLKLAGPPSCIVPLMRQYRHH

SMILES | inhibition [%]
c1ccc(Nc2ncc(-c3ccccc3)o2)cc1 | 2.74
CN(C)C(=O)O[C@H]1CN[C@H](C#Cc2cc3ncnc(Nc4ccc(OCc5cccc(F)c5)c(Cl)c4)c3s2)C1 | 4.8
NS(=O)(=O)c1ccc(N/N=C2\C(=O)Nc3ccc(Cl)cc32)cc1 | 4.18
O=C1Nc2ccccc2/C1=C/Nc1ccc2[nH]c(=O)[nH]c2c1 | 5.25
CN1CCN(C(=O)c2ccc(NC(=O)Nc3ccc(N(C)c4ccnc(Nc5ccc(CS(C)(=O)=O)cc5)n4)cc3)cc2)CC1 | 3.35
COc1ccc(-c2nn3ncccc3c2-c2ccnc(Nc3cccc(C(F)(F)F)c3)n2)cc1 | 1.8
O=S(=O)(CCOCc1ccc(-c2ccc3ncnc(Nc4ccc(OCc5cccc(F)c5)c(Cl)c4)c3c2)o1)c1ccccc1 | 0.21
COc1cccc(-n2ncc3c(N/N=C/c4ccc(S(C)(=O)=O)cc4)ncnc32)c1 | 2.27
Cc1cc(O)cc(C)c1/C=C/c1cncc(C(=O)N(C)C)c1 | 3.14
Cc1ccc2c(-c3ccnc(Nc4cccc(C(F)(F)F)c4)n3)c(-c3ccccc3)nn2n1 | -4.38
CS(=O)(=O)CCNCc1nc(-c2ccc3ncnc(Nc4ccc(OCc5cccc(C(F)(F)F)c5)cc4)c3c2)cs1 | 2.81
Cc1ccc(Nc2ccnc(Nc3cccc(C(N)=O)c3)n2)cc1O | 5.17
CCS(=O)(=O)c1ccc(OC)c(Nc2ncc(-c3cccc(OC)c3)o2)c1 | 6.72
COc1cc2ncnc(Nc3ccc(C)c(O)c3)c2cc1OC | 0.51
COc1cc2ncnc(Nc3ccc4c(cnn4Cc4ccccc4)c3)c2cc1OC | 1.77
NS(=O)(=O)c1cccc(-c2cc3ccncc3cc2OCc2ccccc2)c1 | -0.43
Oc1cccc(-c2nc(-c3ccccc3)[nH]c2-c2ccncc2)c1 | 11.4

SMILES | inhibition [%]
NC(=O)c1sc(-n2cnc3ccccc32)cc1OCc1ccccc1Br | 2.59
Cc1nc(-c2ccccc2)n2nc(NCCCN3CCOCC3)ncc12 | 1.91
Cc1ccc(NC(=O)CC2CC2)cc1-c1ccc(C(=O)NCC2CC2)cc1 | 6.64
NC(=O)c1cccc(Nc2nccc(Nc3cccc(F)c3)n2)c1 | -1.35
Nc1nccc(C#Cc2cncnc2Nc2ccc(OCc3cccc(F)c3)c(Cl)c2)n1 | 3.29
NS(=O)(=O)c1ccc(-c2cc3ccncc3cc2OCc2ccccc2)cc1 | 1.12
CCS(=O)(=O)c1ccc(OC)c(Nc2nccc(N(C)c3ccc4c(C)n[nH]c4c3)n2)c1 | 1.92
COc1cccc(-n2nc(C)c3c(N/N=C(\C)c4ccncc4)ncnc32)c1 | -0.74
COC(=O)c1ccc2c(c1)C(=Cc1cc(Br)c(O)c(Br)c1)C(=O)N2 | 7.06
COc1cccc(-n2ncc3c(N/N=C/c4ccc(C)cc4)ncnc32)c1 | 6.1
NS(=O)(=O)c1ccc(Nc2cc(-c3cccc(O)c3)n[nH]2)cc1 | 3.04
Cc1cc(-c2ccccn2)cc(C)c1/C=C/c1cncc(-c2nn[nH]n2)c1 | 1.64
CCn1c(-c2nonc2N)nc2c(C#CC(C)(C)O)nc(OCCNC)cc21 | 3.8
O=C(Nc1ccc(Oc2ccc3[nH]c(NC(=O)c4ccco4)nc3c2)cc1)Nc1cc(C(F)(F)F)ccc1F | 6.4
Cc1ccc2c(-c3ccnc(Nc4ccc5c(c4)OCCO5)n3)c(-c3ccc(C(F)(F)F)cc3)nn2n1 | -9.67
[O-][S+]1CCN(Cc2ccc(-c3ccc4ncnc(Nc5ccc(OCc6ccccc6)c(Cl)c5)c4c3)o2)CC1 | 2.51
